# Reference: ChEMBL document CHEMBL3988442, “University of Dundee, Small-Polar-MMV Screening Library” (2021)
# Among all 48,000 compounds or so, about 13,000 (27%) showed an effect of 50% or more. The list shows a part of the results.
# Tested on: Wolbachia pipientis
# Assay: Anti-Wolbachia Cell-Based Screen
# Assay type: functional
# Parameters: scale not given: in the data most compounds retested in dose-response had high values
# Conditions: 5 µM
row,SMILES,Percent Effect
1,CCCc1nc(C(=O)NCCCn2nnc3ccccc32)cs1,3.085%
2,Cn1ccnc1CN1CCC2(CCCN2c2ncccn2)CC1.O=C(O)C(F)(F)F,-8.541%
3,COc1cc(CN2CCC(O)(c3ccc(C)cn3)CC2)cc(Cl)c1OC,-12.14%
4,CN(C)C(=O)N1CCC(c2nc3ccc(-c4ccccc4)cn3n2)CC1,107%
5,Cc1cc(C)n(CC2CN(CC(=O)NC3CCCC3)CCO2)n1 (stereo not given),-2.568%
6,C[S+]([O-])c1nncn1CC(=O)c1cccc(Cl)c1 (stereo not given),6.672%
7,COc1ccc(F)c(NCc2cnn(C3CCS(=O)(=O)C3)c2)c1 (stereo not given),7.936%
8,Cc1ncsc1CN1C[C@H](OCC(C)C)[C@H]2OCCC[C@H]21.O=C(O)C(F)(F)F,-14.06%
9,NC(=O)[C@H]1CCCN(c2nccc(-c3ccncc3)n2)C1,103.3%
10,c1cc(CN2CCC(CCn3cccn3)CC2)cc(Cn2cccn2)c1,-8.775%
11,Cc1ncc(-c2ccccn2)c(CCNC(=O)CCC2CCCO2)n1 (stereo not given),93.7%
12,CN1CCN(C(=O)[C@H]2CC[C@@H]3[C@@H](CCN3Cc3nccs3)O2)CC1,100.9%
13,CCOc1ncccc1NC(=O)N1CCCCCC1,3.505%
14,CCCSCC(=O)N1C[C@H]2CC[C@@H]1CN(c1ncccn1)C2,28.59%
15,Cc1cnn(C2CCCN(C(=O)Cc3ccc(C)s3)C2)c1 (stereo not given),107.6%
16,O=C(CCCc1cn[nH]c1)N1CCOCC(O)C1 (stereo not given),-4.397%
17,Cc1nnc([C@@H]2CC[C@@H]3[C@@H](CCN3C3CCOCC3)O2)o1,-2.772%
18,CN(C)C(=O)N1CC[C@@H](O)[C@@H]1Cc1cnn(C)c1,3.844%
19,COc1ccc(/C=C/CN2CCCC3(C2)CN(C)C(=O)O3)cc1 (stereo not given),-36.85%
20,Cc1cnc(CNS(=O)(=O)CCC2CCCO2)o1 (stereo not given),-9.077%
21,CC(=O)N1CCC(NC(=O)Cc2csc(C(C)(C)C)n2)CC1,-8.702%
22,CN(C)C(=O)CN1C(=O)CCC12CCN(Cc1cccs1)CC2.O=C(O)C(F)(F)F,103.6%
23,Cc1ccnc(OC[C@]23COC[C@H]2CN(C(=O)Cc2ccsc2)C3)n1,106.6%
24,CC(c1ccco1)N(C(=O)c1cc2c([nH]c1=O)CCCC2=O)C1CC1 (stereo not given),-5.594%

row,SMILES,Percent Effect
1,Cc1ncccc1C(=O)NC1(c2cccc(F)c2)CCOCC1,-2.77%
2,Cc1ccc(CNc2ccccc2-n2ccc(C)n2)nc1,-1.934%
3,Cc1cc(N2CCN(c3ccc(=O)[nH]n3)CC2)nc(-c2ccncc2)n1,110.1%
4,COCC(=O)N1CC2=CC(C)(C)COc3ccc(OC)c(c32)C1,86.58%
5,Cc1nnc(C2Cc3ccccc3CN2Cc2ncc(C(C)(C)C)o2)o1 (stereo not given),21.52%
6,Cc1cnccc1CN(C)C1CCN(c2ncnc3[nH]cnc23)CC1,-3.937%
7,Cc1ccc(CN2CCc3[nH]nc(C(=O)N(C)C)c3C2)o1.O=C(O)C(F)(F)F,3.694%
8,COc1cc(OC)cc(N2CCC(NCc3cc[nH]n3)C2)c1 (stereo not given),-8.563%
9,Cc1cnc(-n2cnnc2)c(-c2cccc3c2CCNC3)c1,-5.841%
10,COc1ccc([C@@H](C)n2ccnc2-c2cc3n(n2)CCCNC3)cc1,-13.97%
11,CN(Cc1nnc(C2CC2)n1C)C1CCN(CCc2ccncc2)C1 (stereo not given),-12.03%
12,CN1CC2(CCCN(Cc3ccc(Oc4ccccc4)cc3)C2)OC1=O (stereo not given),64.08%
13,CC(C)NC(=O)c1ccc(NC(=O)NC(C)c2ccccn2)cc1 (stereo not given),-7.886%
14,O=C(C1CCCN(c2nc3ccccc3cc2CO)C1)N1CCCC1 (stereo not given),10.01%
15,O=C(Cc1ccccc1F)NCC1CCN(CCc2ccccc2)C1 (stereo not given),-7.846%
16,Cc1ccc2c(c1)CN(C(=O)c1cccs1)C(CN(C)C)CO2 (stereo not given),64.15%
17,CN1CCCN(S(C)(=O)=O)c2cc(F)ccc21,-11.53%
18,O=C(c1ccccn1)N1C[C@@H]2CC[C@H](C1)N(C(=O)Cc1cccs1)C2,-18.37%
19,N#CC1C(=O)Nc2c(cnn2C2CCCC2)C12CCCCC2 (stereo not given),30.08%
20,NS(=O)(=O)CCN1CCOC(c2ccc(Cl)cc2)C1 (stereo not given),-9.973%
21,CN(Cc1ccc(C2CC(=O)Nc3n[nH]cc32)o1)S(C)(=O)=O (stereo not given),5.804%
22,CCN1CC(COc2ccccc2)Oc2ncccc2S1(=O)=O (stereo not given),122.7%
23,O=C(NCC1CCN(CCc2ccccc2)C1)NCC1(O)CCC1 (stereo not given),-8.264%
24,COC(=O)C(NC(=O)c1ccc(N(C)C)nc1)c1ccccc1 (stereo not given),15.6%

row,SMILES,Percent Effect
1,Cc1ccsc1CNC(=O)NC1CCCc2c1cnn2CCO (stereo not given),0.2453%
2,Cn1nc(Br)nc1Sc1ccccc1NC(=O)C1CC1,107.9%
3,O=C(c1ccco1)N1CCOCC2(C1)CN(c1ccccc1)C(=O)CO2 (stereo not given),-13.67%
4,Cc1cnn(C2CCCN(C(=O)c3cn(-c4ccccc4)nn3)C2)c1 (stereo not given),117.4%
5,CS(=O)(=O)CCN1CCC2(CCCN(C3CCOCC3)C2=O)C1 (stereo not given),-2.931%
6,CC(=O)c1ccc(S(=O)(=O)Nc2cnn(C3CCOCC3)c2)cc1,124.1%
7,CC(=O)N1CCc2ccccc2C1CC(=O)NCc1nnc(C)o1 (stereo not given),-6.807%
8,Cc1cc(NS(=O)(=O)c2c[nH]c3ncccc23)no1,-5.183%
9,CN(C)CCN1CC(C(=O)N2CCC(c3cccc(O)c3)CC2)CC1=O (stereo not given),-14.83%
10,CC(C)CCC(=O)N1CCN(C(=O)c2ccc(-n3cccn3)cc2)CC1,-3.976%
11,Br.O=C(O)c1csc(NCCc2ccccc2)n1,93.16%
12,Cc1ccc(C(NC(=O)Cn2cc(C3CC3)nn2)C2CC2)cc1 (stereo not given),-17.63%
13,CCC(C)c1csc(NC(=O)Cc2csc(-c3nnc[nH]3)n2)n1 (stereo not given),-13.2%
14,CC(C)c1cncnc1-c1cc(F)cc2c1OC(CN)C2 (stereo not given),-15.48%
15,Cc1c(C(=O)NC(C)CC(=O)c2cccs2)cnn1C (stereo not given),85.26%
16,CCN1CCCC(CNC(=O)C2(c3cc(C)cc(C)c3)CCC2)C1 (stereo not given),97.54%
17,Cc1nn(C)c(C)c1C1COCCN1C(=O)CCc1ccccc1 (stereo not given),95.59%
18,CC(C)N(Cc1ccc(C#N)cc1)C(=O)Nc1ccccn1,7.153%
19,Cc1cnn(CC2CCCN2C(=O)CCc2ccncc2)c1 (stereo not given),138.1%
20,Cc1cccc(OCCC(=O)N2CCN(S(=O)(=O)N(C)C)CC2)c1C,-2.723%
21,O=C1Nc2ccccc2CC12CCCN2Cc1ccc(F)cc1 (stereo not given),106.5%
22,Cc1cc(NC(C)C(=O)N2CCN(c3ncccn3)CC2)ccc1F (stereo not given),-7.766%
